# Reference: PubChem BioAssay AID720690 (Broad Institute, 2013)
# Potency and affinity values are given separately. The source made the active and inactive calls.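 The calls were made as follows: active = every repeat run showing a signal drop whose fitted half-maximal concentration is at most twice the top tested concentration; inconclusive = repeat runs disagree, or flat partial drop, or poor fit; inactive = the rest.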
# Assay: HEK293T cytotoxicity, dose response, cytotoxicity control for miR-122 modulator project, cell-based, activator set, cherry-pick (AID 720690)
# Settings: HEK293T viability, CellTiter-Glo luminescence, 48 h; series mostly up to 26 µM
row,SMILES,outcome
1,Cc1cccc(C)c1NC(=O)CSCC(=O)c1ccc(O)c(O)c1,inactive
2,C[C@H]1CN([C@@H](C)CO)C(=O)c2cc(C#CC3CCCC3)cnc2O[C@H]1CN(C)C(=O)Cc1ccccn1,inactive
3,C[C@H](NC(=O)C[C@@H]1CC[C@H]2[C@H](COc3ccc(NS(=O)(=O)c4ccc(Cl)cc4)cc3C(=O)N2C)O1)c1ccccc1,inactive
4,CCC(=O)N(C)C[C@@H]1[C@H](c2ccc(-c3ccccc3F)cc2)[C@H](CO)N1C(C)=O,inactive
5,CC(=O)N(C)C[C@@H]1[C@@H](c2ccc(-c3cccc(C#N)c3)cc2)[C@H](CO)N1C(C)=O,inactive
6,COc1cccc(C(=O)Nc2ccc3c(c2)C(=O)N(C)[C@@H]2CC[C@@H](CC(=O)N[C@H](C)c4ccccc4)O[C@@H]2CO3)c1,inactive
7,O=C(COc1ccccc1F)N1CCc2ccccc2C1,inactive
8,Cc1ccccc1NCN1C(=O)C2C3C=CC(C3)C2C1=O (centres undefined),inactive
9,CN1C(=O)c2cc(NC(=O)c3ccc4c(c3)OCO4)ccc2OC[C@@H]2O[C@@H](CC(=O)O)CC[C@@H]21,inactive
10,CCN(C[C@@H]1N[C@@H](CO)[C@@H]1c1ccc(C2=CCCC2)cc1)C(=O)c1cccnc1,inactive
11,CCCNC(=O)C[C@@H]1CC[C@@H]2[C@@H](COc3ccc(NS(=O)(=O)c4ccccc4C)cc3C(=O)N2C)O1,inactive
12,CNC(=O)C[C@H]1CC[C@H]2[C@@H](COc3ccc(NC(=O)C(C)C)cc3C(=O)N2C)O1,inactive
13,C/C=C/c1ccc([C@@H]2[C@@H](CO)N[C@@H]2CN(C(=O)C2CCCC2)C(C)C)cc1,inactive
14,CN(C[C@H]1N[C@@H](CO)[C@H]1c1ccc(-c2ccccc2)cc1)C(=O)C1CCC1,inactive
15,CO[C@H]1CN(C)C(=O)c2cc(NC(=O)c3cccc(Oc4ccccc4)c3)ccc2OC[C@@H](C)NC[C@H]1C,inactive
16,CC(C)NC(=O)N1C[C@@H]2[C@H](c3ccccc31)[C@@H](CO)N2C(=O)c1cccnc1,inactive
17,Cc1noc(C)c1NC(=O)N(C)C[C@@H]1Oc2cc(C#CCC3CCCC3)ccc2S(=O)(=O)N([C@@H](C)CO)C[C@@H]1C,inactive
18,C[C@H](CO)N1C[C@H](C)[C@H](CN(C)C(=O)C2CCC2)Oc2cc(-c3ccc(C(=O)N(C)C)cc3)ccc2S1(=O)=O,inactive
19,CC1CCN(CCc2nc3cc(NC(=O)Nc4ccccc4)ccc3n2C)CC1,inactive
20,O=C(c1cccc(F)c1)N1C[C@@H]2[C@H](c3ccccc31)[C@H](CO)N2C(=O)Cc1ccccc1,inactive

row,SMILES,outcome
1,CN1C(=O)c2cc(NC(=O)c3cccc(F)c3)ccc2OC[C@H]2O[C@H](CC(=O)NC3CCC3)CC[C@@H]21,inactive
2,CCN(C[C@@H]1[C@@H](c2ccc(C3=CCCCC3)cc2)[C@@H](CO)N1CC1CC1)C(C)=O,inactive
3,CCNC(=O)C[C@@H]1CC[C@H]2[C@H](COc3ccc(NC(=O)c4cccc(C(F)(F)F)c4)cc3C(=O)N2C)O1,inactive
4,COCC(=O)Nc1ccc2c(c1)C(=O)N(C)[C@@H]1CC[C@H](CC(=O)Nc3cn(C)nc3C)O[C@H]1CO2,inactive
5,Cc1ccccc1-c1ccc2c(c1)O[C@@H](CN(C)C(=O)Nc1ccc(F)cc1)[C@@H](C)CN([C@@H](C)CO)S2(=O)=O,inactive
6,CN1C(=O)c2cc(NC(=O)c3cccs3)ccc2OC[C@@H]2O[C@@H](CC(=O)O)CC[C@H]21,inactive
7,CC(C)C(=O)Nc1ccc2c(c1)C(=O)N(C)[C@H]1CC[C@@H](CC(=O)NCc3ccccc3F)O[C@H]1CO2,inactive
8,COCC(=O)N(C)C[C@H]1Oc2cc(-c3ccccc3F)ccc2S(=O)(=O)N([C@@H](C)CO)C[C@@H]1C,inactive
9,Cc1ccc(-n2c(Cc3ccccc3)n[nH]c2=S)cc1,inactive
10,COc1ccc(S(=O)(=O)N(C)C[C@@H]2Oc3cc(-c4cccc(F)c4)ccc3S(=O)(=O)N([C@H](C)CO)C[C@H]2C)cc1,inactive
11,Cc1ccc(S(=O)(=O)Nc2ccc3c(c2)C(=O)N(C)[C@@H]2CC[C@H](CC(=O)NCCc4ccncc4)O[C@@H]2CO3)cc1,inactive
12,C=CCc1c(OC)ccc2ccc(=O)oc12,inactive
13,CC(=O)N(C)C[C@H]1Oc2cc(C#Cc3ccc(F)cc3)ccc2S(=O)(=O)N([C@H](C)CO)C[C@H]1C,inactive
14,Nc1ccc(Oc2ccc(Br)cc2)cc1,inactive
15,O=C(COc1cccc2ccccc12)Nc1nc2ccccc2[nH]1,inactive
16,CO[C@@H]1CN(C)C(=O)c2ccc(NS(=O)(=O)c3ccc(C)cc3)cc2OC[C@@H](C)N(C(=O)NC(C)C)C[C@H]1C,inactive
17,COC(=O)C[C@H]1CC[C@@H]2[C@@H](COc3ccc(NC(=O)Nc4ccc(Cl)cc4)cc3C(=O)N2C)O1,inactive
18,COCC(=O)NC[C@H]1N[C@H](CO)[C@H]1c1ccc(C2=CCCC2)cc1,inactive
19,CC(=O)Nc1ccc2c(c1)C(=O)N(C)[C@@H]1CC[C@@H](CC(=O)NCc3ccc(Cl)cc3)O[C@H]1CO2,inactive
